Shown are actives, neighbours in structure and some others; about 3.1% of the full set was active somewhere.
TWEAK_Fn14_block = inhibitors of TWEAK-Fn14 signaling, primary screen, luciferase reporter cells, uHTS; inhibition, % at 10 µM; hit rate 2% among 360,000; AID 1159606, 2016; TWEAK-stimulated Fn14 reporter cells, luciferase luminescence, 8 h; in the data active = inhibition above about 50%
LMP1_NFkB_inh = EBV LMP1-driven NF-kappaB luciferase reporter inhibitors, primary screen, cell-based, luminescence, single point. LMP1-induced NF-kappaB luciferase reporter cells. inhibition, % at 12.5 µM. hit rate 0.69% among 350,000. AID 504558, 2011; in the data active = inhibition above about 41%;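 also: 0% = neutral control wells and 100% = reference inhibitor control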
TROY_NFkB_inh = inhibitors of TROY-driven NF-kB signaling, primary screen, Q293 LMP1-TROYcd cells, NF-kB luciferase, uHTS. Q293 LMP1-TROYcd NF-kB luciferase reporter, 4 h. inhibition, % at 10 µM. hit rate 0.98% among 360,000. AID 1347056, 2019;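 active = compounds whose plate-normalised and pattern-corrected inhibition of the luciferase reporter signal at the single screening dose is 50% or more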
LGR2_antag = inhibitors of bursicon-induced LGR2 CRE-luciferase signal, primary screen, cell-based, HEK293, CRE-luciferase reporter, bursicon stimulation; bursicon-stimulated, 4 h; inhibition, % at 9.99 µM; AID 720647, 2013; Drosophila bursicon receptor LGR2 (rickets); hit rate 0.35% among 380,000;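 active = drop in luminescence signal, shown as inhibition above about 50% in the replicate tests, limit read from the data, passing the limit was not always enough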;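 also: agonist challenge used bursicon conditioned medium at about half maximal strength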
EWS-Fli_inh = EWS/Fli-driven NR0B1 reporter inhibitors, primary screen, A673 cells, NR0B1 luciferase, luminescence, MLPCN library; viability-normalised; inhibition, % at 12.6 µM; hit rate 0.67% among 350,000; AID 651661, 2012;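 active = mean inhibition of at least 50% after viability correction, with every replicate also passing that limit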;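 also: firefly luciferase signal divided by Alamar Blue viability fluorescence both relative to DMSO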
PAX8_inh_HTS = inhibitors of PAX8-driven TPO luciferase reporter, primary screen, RMG-I cells, single concentration; inhibition, % at 12.6 µM; AID 652154, 2013; hit rate 1.2% among 360,000; SteadyGlo, 24 h;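 active = mean replicate inhibition at least 60% with every replicate also reaching 60%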;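 also: luciferase light reporting Pax8 driven TPO promoter activity; plate controls were median of neutral control wells for no effect and mitoxantrone controls for full effect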
Numbers without * were called inactive; . = no result shown.

SMILES TWEAK_Fn14_block LMP1_NFkB_inh TROY_NFkB_inh LGR2_antag EWS-Fli_inh PAX8_inh_HTS
COc1ccc(-c2c(C#N)c(N)nc3sc(C(=O)c4ccccc4)c(N)c23)cc1 30 3 25 -13 . -16
Cc1ccc(-c2n[nH]c(=S)n2/N=C/c2ccc(C)o2)cc1 -5 -2 -7 3 . 19
N#Cc1c(C#N)c(SSc2c(C#N)c(C#N)c(N)n2-c2ccccc2)n(-c2ccccc2)c1N 19 -1 1 2 51* -24
C[C@H](CO)N1C[C@H](C)[C@H](CN(C)C(=O)Nc2ccc3c(c2)OCO3)OCCCC[C@H](C)Oc2ccc(NC(=O)c3ccncc3)cc2C1=O . . . 9 -1 .
COc1ccc(-c2cc(=O)c3cc(F)ccc3[nH]2)cc1 -9 -1 -41 -18 -48 -10
O=C(N[C@H]1C=C[C@H](CC(=O)N2CCOCC2)O[C@H]1CO)c1ccccn1 . . . 3 3 -19
Cc1noc(C)c1S(=O)(=O)N(C)C[C@@H]1OCCCC[C@@H](C)Oc2ccc(NS(=O)(=O)c3ccc(Cl)cc3)cc2C(=O)N([C@@H](C)CO)C[C@H]1C . . . 5 6 25
NS(=O)(=O)c1ccc2nc(NC(=O)Nc3ccccc3F)sc2c1 51* -78 8 -41 -103 -154
C[C@H](CO)N1C[C@H](C)[C@@H](CN(C)C(=O)Nc2cccc3ccccc23)Oc2ccc(NC(=O)NC3CCCCC3)cc2CC1=O . . . 8 13 15
COc1ccc(NC(=O)/C(Cl)=C(/Cl)S(=O)(=O)Cc2ccccc2)cn1 101* 90* 77* . . .
C[C@H](CO)N1C[C@H](C)[C@@H](CN(C)C)Oc2ccc(NC(=O)Nc3ccc(F)cc3)cc2C1=O . . . 19 7 -26
CCC(=O)Nc1ccc2c(c1)OC[C@H](C)N(CC1CC1)C[C@@H](C)[C@H](OC)CN(C)C2=O . . . 6 . .

Compound activity as filed in PubChem BioAssay.
